BL2 CD40 inh: CD40 pathway inhibition in BL2 cells | BL2 NF-kB luciferase reporter, CD40L-induced, 4 h | hit rate 0.94% among 83,000 | inhibition, % at 10 µM;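 active = mean inhibition of at least 50% with a set share of replicates also reaching that level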;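 also: 0% = neutral control wells and 100% = IKK inhibitor VII at 50 µM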
Starred values were filed as active, the others as inactive; [ ] = dose if it differs, or a comment. Many of the other results were omitted from the sample, so hits are more common in it than they were.

How did CCN(CC)CC(=O)Nc1c(C)cc(C(C)(C)C)cc1C do in these assays?
BL2 CD40 inh: -38

What do the screens show for `O=C(c1ccccc1)c1cc(-c2ccccc2)on1`?
BL2 CD40 inh: 73*

Results for O=C(Nc1cccc2ncccc12)c1cc2ccccc2o1 ?
BL2 CD40 inh: -10

Results for O=C(Nc1ccc(F)cc1)N1CCC(c2nc3c(nnn3Cc3cccc(Cl)c3)c(=O)[nH]2)CC1 ?
BL2 CD40 inh: 69*

What do the screens show for `O=C(C1CCOCC1)N1C[C@H]2[C@@H](c3ccccc31)[C@H](CO)N2C(=O)Nc1cccc(F)c1`?
BL2 CD40 inh: 1

Results for N#C[C@H]1N[C@H](CO)[C@H]1c1ccc(C#CC2CCCC2)cc1 ?
BL2 CD40 inh: 62*

Results for CCOC(=O)C1CCN(c2ccc(-c3cccs3)nn2)CC1 ?
BL2 CD40 inh: 57*

What do the screens show for `NC(=S)NN=Cc1c[nH]c2nccnc12`?
BL2 CD40 inh: 67*

How did CCS(=O)(=O)N1CCC2(CC1)CN(C(=O)c1cccc(F)c1)[C@@H](CO)c1c2c2ccc(OC)cc2n1C do in these assays?
BL2 CD40 inh: 10[25 µM]

How did O=C(Cc1cccnc1)N1CC(=O)N2[C@H](CO)[C@H](c3ccc(C#CC4CCCC4)cc3)[C@H]2C1 do in these assays?
BL2 CD40 inh: 3

What do the screens show for `CC(=O)Nc1ccc(C(=O)COC(=O)C2CC3CCCC(C2)C3=O)cc1` (configuration not stated)?
BL2 CD40 inh: -5

Results for CNC[C@@H]1Oc2c(N)cccc2C(=O)N(C)C[C@@H]1C ?
BL2 CD40 inh: 0

Results for CN1C[C@@H]2[C@H](c3ccccc31)[C@@H](CO)N2Cc1ccccc1 ?
BL2 CD40 inh: 5[25 µM]

How did Cn1cnnc1SCc1ccc(F)c2ccccc12 do in these assays?
BL2 CD40 inh: 2

How did COc1ccc(NC(=O)N2C[C@H]3[C@@H](c4ccccc42)[C@@H](CO)N3C(=O)C2CCCC2)cc1 do in these assays?
BL2 CD40 inh: -19

Results for Cc1ccccc1-c1ccc([C@H]2[C@@H](CO)N3CCCCN(CC4CC4)C[C@H]23)cc1 ?
BL2 CD40 inh: -11[25 µM]

What do the screens show for `COc1ccc2[nH]c(=O)c(CN(C(=O)c3cccnc3)c3ccccc3)cc2c1`?
BL2 CD40 inh: -7

Results for Cc1nc(Nc2nc3ccccc3o2)nc(C)c1C(=O)Nc1ccc(F)cc1 ?
BL2 CD40 inh: -6

Results for N#C[C@H]1[C@@H](c2ccc(C#Cc3ccccc3F)cc2)[C@H](CO)N1C(=O)C1CCC1 ?
BL2 CD40 inh: -1

How did Cc1sc2ncnc(SCC#N)c2c1C do in these assays?
BL2 CD40 inh: 6

How did CO[C@H](CN(C)S(=O)(=O)c1ccc(Cl)cc1)[C@H](C)CN(Cc1ccccc1Cl)[C@@H](C)CO do in these assays?
BL2 CD40 inh: 14

How did Cc1ccccc1NC(=O)c1ccc(Cl)c(NC(=O)C2CCCC2)c1 do in these assays?
BL2 CD40 inh: 2

How did C[C@@H]1CN([C@H](C)CO)C(=O)c2cc(NS(=O)(=O)c3ccc(F)cc3)ccc2O[C@H]1CN(C)Cc1ccc(C(F)(F)F)cc1 do in these assays?
BL2 CD40 inh: 20

What do the screens show for `Cc1c(CCOC(=O)C23CC4CC(CC(C)(C4)C2)C3)sc[n+]1CC(=O)c1ccccc1`?
BL2 CD40 inh: 42

Results for O=C(NC1CCCC1)c1nc2c(nnn2Cc2cccc(Cl)c2)c(=O)[nH]1 ?
BL2 CD40 inh: 22

Results for O=C1CCC(=O)N[C@@H](c2ccc(F)cc2)C/C=C\C[C@H](c2ccc(F)cc2)N1 ?
BL2 CD40 inh: 0[25 µM]

What do the screens show for `COc1ccc(C#Cc2ccc([C@@H]3[C@@H](CO)N4C(=O)CN(C(=O)NC(C)C)C[C@@H]34)cc2)cc1`?
BL2 CD40 inh: 13[25 µM]

What do the screens show for `C[C@H]1CN([C@@H](C)CO)C(=O)Cc2cc(NS(=O)(=O)c3cn(C)cn3)ccc2O[C@@H]1CN(C)C(=O)NC1CCCCC1`?
BL2 CD40 inh: -5[25 µM]

What do the screens show for `C[C@H](CO)N1C[C@H](C)[C@@H](CN(C)S(=O)(=O)c2ccc(F)cc2)Oc2ccc(NS(=O)(=O)c3cn(C)cn3)cc2C1=O`?
BL2 CD40 inh: 1[25 µM]

Results for c1ccc(-c2nc(-c3ccccn3)no2)cc1 ?
BL2 CD40 inh: 87*

What do the screens show for `CCS(=O)(=O)N1CCC2(CC1)CN[C@@H](CO)c1c2c2ccc(OC)cc2n1C`?
BL2 CD40 inh: -9[25 µM]

What do the screens show for `COc1cc(N2C(=O)C=CC2=O)ccc1N1C(=O)C=CC1=O`?
BL2 CD40 inh: 109*

How did COCCNC(=O)C[C@H]1CC[C@@H]2[C@@H](COc3ccc(NS(=O)(=O)c4ccc(Cl)cc4)cc3C(=O)N2C)O1 do in these assays?
BL2 CD40 inh: 6[25 µM]

Results for CCS(=O)(=O)NC[C@@H]1[C@@H](c2ccccc2)[C@@H](CO)N1CC1CCCCC1 ?
BL2 CD40 inh: -7[25 µM]

Results for Fc1cccc(-c2ccc(C3[C@H]4CNC[C@@H]3N4Cc3ccccc3F)cc2)c1 (some centres not stated) ?
BL2 CD40 inh: 6

How did N#C[C@H]1[C@H](c2ccccc2-c2ccc(F)cc2)[C@@H](CO)N1C(=O)NC1CCCCC1 do in these assays?
BL2 CD40 inh: 30[25 µM]

Screens as filed in PubChem.
